Each structure is given as a SMILES string. Records with an inconclusive call do not appear. A call without a number means that no potency is given here. The source made the active and inactive calls. Calls follow the shape of the dose curve; as a rule, active = well fitted inhibition curve with a large enough effect; inconclusive = small, poorly fitted or top-dose-only effect; inactive = no such curve, though single readings can be large or run the other way.
Potency is read from the fitted curve at half-maximal effect.

A short description of this assay: qHTS Screen of the MIPE 4.0 Collection Against Ewings Sarcoma (EW8) (AID 1259255). Also: nearly all actives have a fitted effect of over 35% in size. The conditions noted are these: EW8 Ewing sarcoma viability, CellTiter-Glo, 48 h; series mostly up to 45.8 µM. An excerpt:
There is a large unmet medical need for treatments for Ewing sarcoma, a pediatric sarcoma. We sought to identify compounds that inhibited Ewing sarcoma cells in vitro with the goal to then test promising drugs in two drug combinations in vitro to look for synergistic drug combinations. Promising combinations would then proceed to additional validation, including in vivo testing.
Using the NCATS developed oncology compound library called the Mechanism of Interrogation Plate (MIPE), four Ewing sarcoma cell lines were evaluated (TC32, TC71, RDES, EW8). Compounds, in a 12-point titration series, were incubated with cells for 48 hours and the read out was cell viability (CellTiter-Glo from Promega). These initial experiments were used to select appropriate concentrations of each single agent for subsequent two-drug matrix combinations such that the concentrations in the matrices would span both activity and non-activity.
Cells, in the log phase of growth, were seeded in 5 uL of RPMI plus 5% FBS, […] L-glutamine, 100 U/ml penicillin and 100 ug/ml streptomycin into 1536-well solid-bottom white tissue culture treated Greiner Bio One Plates (789173-F) using a MultiDrop Combi (Thermofisher Scientific) dispenser and a small sterile cassette. One column was media alone to be used as a :"no cells" control. The plates were then covered with sterilized stainless steel gasketed lids from Kalypsys. After allowing cells to attach for 4 hours, 23 nL of test compound or control (negative control DMSO and positive control 9.2 uM Bortezomib-final) were added from a 1536-well polypropylene compound source plate to each well using a 1536 head pin tool from Kalypsys. Cells were then incubated for 48 hours at 37C, 95% relative humidity and 5% CO2. After 48 hours, plates were removed from the incubator and 3 uL of CellTiter-Glo (Promega) was added using an Aurora Flying Reagent Dispenser Bioraptor. Plates were incubated at room temperature for 10 minutes prior to reading the luminescence on the Viewlux (PerkinElmer). The relative luciferase units are used to calculate the percent activity using the activity of DMSO in the cells and no cells columns for normalization of no inhibition and full inhibition respectively.
In general terms: qHTS replaces the single test concentration by a dilution series.
Consider `COc1ccc2c(c1)CC[C@H]1[C@@H]2CC[C@]2(C)[C@@H](NCCCCCCN3C(=O)C=CC3=O)CC[C@H]12`, for which the Potency result is “inactive”.

For the compound `CC[C@H](NC(=O)[C@H](C)NC)C(=O)N1C[C@@H](O)C[C@H]1Cc1c(-c2[nH]c3cc(F)ccc3c2C[C@H]2C[C@H](O)CN2C(=O)[C@H](CC)NC(=O)[C@H](C)NC)[nH]c2cc(F)ccc12`, the Potency entry was “inactive”.

Take `CN1[C@H]2CC[C@H]1CC(OC(=O)c1c[nH]c3ccccc13)C2` (stereo not given in full): the Potency was 4.18 µM (active).

For the compound `CCNC(=O)Nc1ccc(Oc2ncnc(N)c2C=NOC)cc1Cl`, the Potency was 8.33 µM (active).

Consider `CN1CCN(c2cccc(Nc3nc4c(-c5ccc(S(C)(=O)=O)cc5)cccn4n3)c2)CC1`, for which the Potency is 5.9 µM (active).

Consider `O=c1[nH]nc(OCCCc2ccc(Cl)cc2)c(NCc2cccnc2)c1Br`, for which the Potency was 13.2 µM (active).

Take `CC[C@@H]([C@H](C)O)n1ncn(-c2ccc(N3CCN(c4ccc(OCC5CO[C@@](Cn6cncn6)(c6ccc(F)cc6F)C5)cc4)CC3)cc2)c1=O` (stereo not given in full): the Potency result was “inactive”.

Regarding `COc1nccc(-c2c(-c3ccc(F)cc3)ncn2C2CCC(O)CC2)n1` (stereo not given), the Potency result is “inactive”.

Regarding `CN[C@@H]1CN(c2ccc3c(=O)c(C(=O)O)cn(-c4nccs4)c3n2)C[C@@H]1OC`, the Potency was 0.323 µM (active).

In the case of `COc1cc2nc(-c3cc(F)ccc3O)nc(N[C@@H]3CNC[C@@H]3C(C)(C)O)c2cc1OC`, the Potency was 23.5 µM (active).

`O=C1NC(=O)C(=Cc2ccc(-c3ccc(F)cc3O)o2)S1`: the Potency was 18.7 µM (active).

Regarding `CN1C(=O)C(Cc2c[nH]c3ccccc23)NC1=S` (stereo not given), the Potency entry is “inactive”.

For the compound `CCCCCOC(=O)Nc1nc(=O)n([C@@H]2O[C@H](C)[C@@H](O)C2O)cc1F` (stereo not given in full), the Potency entry is “inactive”.

On to `O=c1[nH]c(=O)n([C@H]2C[C@@H](O)[C@@H](CO)O2)cc1I`, for which the Potency is 5.26 µM (active).

As for `C[C@H](CCC(=O)O)[C@H]1CC[C@H]2[C@H]3[C@@H](CC[C@]12C)[C@@]1(C)CC[C@@H](O)C[C@H]1C[C@@H]3O`, the Potency was 18.7 µM (active).

With `COc1c(C)c2c(c(O)c1CC=C(C)CCC(=O)OCCN1CCOCC1)C(=O)OC2`, the Potency was 1.05 µM (active).

With `c1ccc(-c2oc3ncnc(NC[C@@H]4CCCO4)c3c2-c2ccccc2)cc1`, the Potency was 18.7 µM (active).

Turning to `CC(C)C[C@@H](N)[C@H](O)C(=O)N[C@H](C(=O)N[C@H](C(=O)N[C@@H](CC(=O)O)C(=O)O)C(C)C)C(C)C`, the Potency result was “inactive”.

Consider `CC(C)(C)c1[nH]cnc1C=c1[nH]c(=O)c(=Cc2ccccc2)[nH]c1=O`, for which the Potency result is “inactive”.

Consider `CCN1CCC(n2cc(CNc3cc(Cl)c4ncc(C#N)c(Nc5ccc(F)c(Cl)c5)c4c3)nn2)CC1`, for which the Potency was 20.9 µM (active).

For `COc1cc2ncn(-c3cc(OCc4ccccc4S(C)(=O)=O)c(C#N)s3)c2cc1OC`, the Potency result was “inactive”.

For the compound `Cc1cn([C@@H]2C[C@@H](O)[C@H](CO)O2)c(=O)[nH]c1=O`, the Potency entry was “inactive”.

Take `N=C1SC(=Cc2ccc(-c3ccc4c(c3)C(=O)NC4=O)o2)C(=O)N1c1ccc(Br)cc1`: the Potency result was “inactive”.

On to `CN1CCN(c2ncc(-c3cc(Cl)cc(Cl)c3Cl)c(N)n2)CC1`, for which the Potency result is “inactive”.

For the compound `CCC(c1ccc(O)cc1)C(CC)c1ccc(O)cc1` (stereo not given), the Potency is 1.87 µM (active).

In the case of `CN[C@H]1[C@@H](O[C@@H]2[C@H](O[C@@H]3[C@@H](O)[C@@H](O)[C@@H](N=C(N)N)[C@@H](O)[C@@H]3N=C(N)N)O[C@H](C)[C@@]2(O)C=O)O[C@@H](CO)[C@@H](O)[C@H]1O`, the Potency entry was “inactive”.

For the compound `CN(CC=CC#CC(C)(C)C)Cc1cccc2ccccc12`, the Potency entry was “inactive”.

In the case of `NC(=O)c1noc([C@H](CCCC2CCCCC2)CC(=O)NO)n1`, the Potency is 18.7 µM (active).

On to `CN1CC(=O)N2C(Cc3c([nH]c4ccccc34)[C@H]2c2ccc3c(c2)OCO3)C1=O` (stereo not given in full), for which the Potency entry is “inactive”.

On to `Cc1nc(C(=O)NCC(=O)O)c(O)c2ccc(Oc3ccccc3)cc12`, for which the Potency result was “inactive”.

As for `CC[C@H]1OC(=O)[C@H](C)[C@@H](O[C@H]2C[C@@](C)(OC)[C@@H](O)[C@H](C)O2)[C@H](C)[C@@H](O[C@@H]2O[C@H](C)C[C@H](N(C)C)[C@H]2O)[C@](C)(O)C[C@H](C)C(=NOCOCCOC)[C@H](C)[C@@H](O)[C@]1(C)O`, the Potency result is “inactive”.

As to `O=C(O)Cc1cccc(OCCCN(Cc2cccc(C(F)(F)F)c2Cl)CC(c2ccccc2)c2ccccc2)c1`, the Potency is 20.9 µM (active).

Consider `COc1cc(F)c(C(C)C)cc1-c1ccc(C(F)(F)F)cc1CN1C(=O)O[C@H](c2cc(C(F)(F)F)cc(C(F)(F)F)c2)[C@@H]1C`, for which the Potency entry was “inactive”.

As to `Cc1cnc(-c2cc(N3CCN(C(=O)CCS(C)(=O)=O)CC3)ncc2Cl)c(C)c1`, the Potency entry was “inactive”.

Take `CN(C(Cc1ccc(OS(=O)(=O)c2cccc3cnccc23)cc1)C(=O)N1CCN(c2ccccc2)CC1)S(=O)(=O)c1cccc2cnccc12` (stereo not given): the Potency was 14.8 µM (active).

On to `O=C(O)CCNc1cc(N2CCc3ccccc3CC2)nc(-c2ccccn2)n1`, for which the Potency entry was “inactive”.

Turning to `C[C@@H]1CC=CC=CC=CC=C[C@@H](O[C@@H]2O[C@H](C)[C@@H](O)[C@H](N)[C@H]2O)C[C@@H]2O[C@](O)(C[C@@H](O)C[C@@H]3O[C@@H]3C=CC(=O)O1)C[C@H](O)[C@@H]2C(=O)O`, the Potency is 11.8 µM (active).

As to `C=C1[C@H](n2cnc3c(=O)[nH]c(N)nc32)C[C@H](O)[C@H]1CO`, the Potency is 13.2 µM (active).

`Cc1ccc(NC(=O)c2ccc(CN3CCN(C)CC3)cc2)cc1Nc1nc(-c2cccnc2)cs1`: the Potency is 23.5 µM (active).

Take `O=C(c1ccc(F)c(F)c1Nc1ccc(I)cc1F)N1CC(O)([C@H]2CCCCN2)C1`: the Potency is 23.5 µM (active).

Values taken from PubChem BioAssay (NCATS).
